This excerpt belongs to a sample that is enriched for hits.
Pf Dd2 growth – blocks in vitro growth of P. falciparum Dd2. Potency, µM (highest dose often 28.9 µM), for inactives: at the top dose activity, negative = inhibition, actives largely listed as inhibitors. P. falciparum Dd2 growth, SYBR Green, 72 h. AID 1347417. 4.3% of 120,000 active; active = well fitted inhibition curve with a large enough effect;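 also: plate controls were DMSO vehicle for no effect and reference drug for full effect; nearly all actives have a fitted effect of over 65% in size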
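Infected erythrocytes (Dd2, 0.3% parasitemia, 2.5% hematocrit final) are added to compound in RPMI-1640/Albumax II medium, grown 72 h at 37C in low oxygen, then lysed with saponin/Triton-X containing SYBR Green and read by fluorescence.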
Starred values were filed as active, the others as inactive; i = inactive; [ ] = another dose, or the depositor's remark. Potency is read from the fitted curve at half-maximal effect.

SMILES	Pf Dd2 growth
COc1ccc(-c2[nH]nc3ncc(-c4ccc(C)cc4)nc23)cc1F	12.6µM*
COc1ccc(Cn2ccc3nc(C)c(C(=O)Nc4ccc(F)cc4)cc3c2=O)cc1	5.8%
CCn1cc(S(=O)(=O)N2C[C@@H](C(N)=O)[C@H](c3n[nH]c(C)n3)C2)cn1	-2.5%
Clc1cc(NC2CCCCC2)n2nccc2n1	-9.1%[44.1 µM]
Cc1ccc(NC(=O)Nc2nc3c(s2)CCCCCC3)cc1C	-18.9%
CCc1cc(NCC(c2ccc(C)o2)N2CCOCC2)n2nccc2n1 (stereo not drawn)	-19.9%
CC1(C(=O)NCc2cccc3ccccc23)CCOCC1	7.1%[44.1 µM]
CCOC(=O)C1CCN(C(=O)CN2c3ccc(CC)cc3-c3ccccc3S2(=O)=O)CC1	-0.8%
Cc1ccc(C)c(NC(=O)Cn2c(=O)c(-c3noc(C)n3)c3n(c2=O)CCCCC3)c1	8.5%
CCN(Cc1noc(C2CCC2)n1)C(=O)CC1C(=O)NCCN1CC(C)C (stereo not drawn)	-2.0%
COc1ccccc1N1CCN(S(=O)(=O)c2ccc(-c3coc(C)n3)cc2)CC1	41.1%
CS(=O)(=O)N1CCCC2(Cc3ccccc3CN2S(=O)(=O)c2ccccc2)C1 (stereo not drawn)	-22.5%
COCCN(Cc1cnn(-c2ccccc2C)c1)CC1CC1	7.08µM*
COc1ccc(-n2nc3c(N4CCCC(C(=O)NCc5cccc(F)c5)C4)nnc(C)c3c2C)cc1 (stereo not drawn)	11.2µM*
O=C1Cc2cc(S(=O)(=O)Nc3cccc(C(F)(F)F)c3)cc3c2N1CCC3	i
CC(C)n1ccnc1C1CCCN(S(=O)(=O)c2ccccc2Cl)C1 (stereo not drawn)	i
COc1ccc(C(=O)N2CCC3(CC2)NC(=O)N(Cc2ccccc2)C3=O)c(C)c1	-20.8%
Cn1cc(CNC(=O)C[C@@H]2C[C@H]3O[C@H](CNC4CCOCC4)[C@@H](O)[C@H]3O2)cn1	29.9%[44.1 µM]
O=C(CSc1nc(-c2cccc(F)c2)[nH]c1-c1ccccc1)Nc1ccc2c(c1)OCCO2	11.2µM*
O=C(Nc1ccc(OC(F)(F)F)cc1)C1CCCN(S(=O)(=O)c2cccc3nonc23)C1 (stereo not drawn)	50.3%
COC[C@H]1C[C@@H](NCc2ccc(OC(F)(F)F)cc2)[C@H](O)[C@@H]1O	i
CCc1ccc(NC(=O)c2ccc(F)c(S(=O)(=O)N(C)C3CCCCC3)c2)cc1	11.2µM*
COc1ccc(-c2cnc(NC(=O)Cc3ccccc3)c3c2CCO3)cn1	16.5%[44.1 µM]
COc1cccc(CN2CCn3c(nnc3[C@@H]3C[C@@H](O)CN3Cc3cccnc3)C2)c1OC	-12.4%
CCNC(=O)c1n[nH]c2c1CN(C(=O)c1ccccc1F)CC2	-14.7%
SMILES	Pf Dd2 growth
COc1cccc(NC(=O)c2ccc3c(c2)CCN3S(C)(=O)=O)c1	20.8%
CC1=C(c2ccc(Cl)cc2)S(=O)(=O)N=C1N1CCC(C(=O)NCCc2ccco2)CC1	21.7%
CCOc1ccc(NC(=O)CSC2=Nc3ccccc3C3=NC(CCC(=O)NCc4ccccc4)C(=O)N23)cc1 (stereo not drawn)	i
COc1cccc(Nc2nc(-c3ccccc3)c3cc(C)ccc3n2)c1	10µM*
Cc1ccccc1Cn1nnc2c(=O)[nH]c(C3CCCN(C(=O)c4ccc(F)cc4)C3)nc21 (stereo not drawn)	-2.8%
COc1ccc(-c2ccc3nnc(CNC(=O)c4ccc(F)c(Cl)c4)n3n2)cc1	i
O=C(NCCCN1CCCC1=O)C1CN(S(=O)(=O)c2ccccc2)CC12CCCCC2 (stereo not drawn)	33.8%
O=C(Nc1ccc2c(c1)OCCO2)N[C@@H]1C[C@H](CO)[C@@H](O)[C@H]1O	-10.6%[44.1 µM]
Cc1cn2nc(C(=O)N3CCC(NC(=O)CCC4CCCC4)CC3)cc2c(=O)[nH]1	-1.0%
O=C(NC(c1ccccc1)c1ccccc1)c1cnc2c(c1)N(C(=O)Cc1ccc(O)cc1)CCC2	12.6µM*
CCn1ccc(C(=O)N2CCC(N3C(=O)C(OCC4CC4)C34CCCCC4)CC2)n1 (stereo not drawn)	-25.4%
NC(=O)CCNC(=O)C1=C[C@@H](NC(=O)Nc2ccc(F)cc2F)[C@@H](O)[C@H](O)C1	13.8%[44.1 µM]
Cc1ccc(C(=O)N2CCc3nc(C4CC4)nc(-c4ccc(Cl)cc4)c3CC2)cc1	-15.0%
c1ccc(-c2nc3ncccc3[nH]2)nc1	19.1%[44.1 µM]
Clc1ccc(Nc2ncc(-c3cccnc3)c3c2OCC3)cc1	10µM*
CCN(CC)S(=O)(=O)c1ccc2nc(NC(=O)c3cncc(Br)c3)sc2c1	19.8%[0.594 µM]
CN(C)C[C@@H]1CN(C2CCOCC2)C[C@H]1NC(=O)c1ccoc1	13.9%
O=C1c2c(nc(COc3ccc4c(c3)OCO4)n2Cc2ccccc2)NCCN1Cc1ccccc1F	i
COc1ccc(CCNc2nc3c(c(=O)n(C)c(=O)n3C)n2Cc2ccccc2Cl)cc1OC	i
CCN1CCN(C(=O)c2ccc3c(c2)N(Cc2ccc(Cl)cc2)C(=O)c2ccccc2S3=O)CC1 (stereo not drawn)	0.501µM*
COc1cccc(CNC(=O)C2CCN(S(=O)(=O)c3c(C)noc3/C=C/c3cccs3)CC2)c1	6.31µM*
COc1ccc(-c2nc(C3CC3)nc3c2CN([S+](=O)([O-])c2onc(C)c2C)CC3)cc1	i
CCN(Cc1nccn1C)C(=O)c1ccc(NCc2cccc(C)c2)nc1	-13.9%

Screening data: PubChem BioAssay, National Center for Advancing Translational Sciences (NCATS)
